Assay results as given in PubChem BioAssay (NCI).
The panel holds about 83,000 compounds, 20% with a hit somewhere; the sample as a whole holds those more often.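 Results are percent growth after 48 hours of single-concentration exposure. 100 means growth as in untreated cells, lower positive values show inhibition; negative values down to -100 show cell death.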 A number with no mark means an inactive call. Activity calls are given as the source filed them. How the source made its calls: active means growth percent below 10; inactive means the rest.

The compounds below were run on UACC-257 melanoma (assay: NCI-60 one-dose screen, 48 h (100 = growth as untreated, 0 = no growth, -100 = all killed)). Settings: 10 µM unless noted.
Compound CC1(C)NCCC[C@]2(C)[C@H]3CC=C4[C@@H]5C[C@](C)(COC(=O)c6ccccc6C(=O)O)CC[C@]5(C)CC[C@@]4(C)[C@]3(C)CC[C@@H]12 has a growth of 67.8%.
COc1ccccc1Nc1nnc(COc2ccc(CNC(=O)CCCC/C=C/C(C)C)cc2OC)o1 showed a growth of 96.7%.
Work on CCCCCCCCCCCCCCCCC(=O)O.CCCCCCCCCCCCCCCCCC(=O)O.CCCCCCCCCCCCCCCCCC(=O)O.CCCCCCCCCCCCCCCCCC(=O)O.CCCCCCCCCCCCCCCCCC(=O)O.CO[CH-]OC12COC1CC(O)C1(C)C(O)C(OC(C)O)C3=C(C)C(OC(=O)C(O)C([NH-])c4ccccc4)CC(O)(C(OC(=O)c4ccccc4)C21)C3(C)C.[Cu+].[Zn].[Zn].[Zn].[Zn].[Zn] (stereo not given) yielded a growth of 80.6%.
Cc1c(CN(C)C)cc(C(C)C)cc1C(C)C showed a growth of 108%.
In the case of COC1=C(OC)C(=O)c2ccccc2C1=O, the growth is reported as 76.7%.
COc1ccc(C(=O)CN2C(=O)NC(c3ccccc3)(c3ccccc3)C2=O)cc1 gave a growth of 98.7%.
Work on CCNc1nnc(COc2ccc(CNC(=O)CCCC/C=C/C(C)C)cc2OC)o1 yielded a growth of 105%.
Compound CCS(=O)(=O)OCCO[C@H]1Cc2cc3ccc(=O)oc3cc2OC1(C)C has a growth of 97.8%.
CC(C)OC(=O)[C@H](C)N[P@@](=O)(OC[C@@]1(C)O[C@@H](n2cc(F)c(N)nc2=O)C[C@@H]1O[P@](=O)(N[C@@H](C)C(=O)OC(C)C)Oc1ccccc1)Oc1ccccc1 showed a growth of 92.6%.
In the case of CC[C@@H](C)/C=C(C)/C=C/C(=O)c1c(O)c(-c2ccc(OC(=O)[C@@]34CC[C@@](C)(C(=O)O3)C4(C)C)cc2)cn(O)c1=O, the growth is reported as 2.75% (active).
